rCAG binder – binders of r(CAG) RNA repeats, primary screen, biochemical, fluorescence | AID 651821, 2012 | 370,000 tested, 1.3% active | r(CAG) RNA repeat, TO-PRO-1 dye displacement fluorescence | inhibition, % at 3 µM;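 active = inhibition above the plate cutoff, the mean of all test compounds on that plate plus 3 SD, cut at about 35% in these data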;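 also: 0% = DMSO alone and 100% = 100 µM mitoxantrone as full dye displacement; higher means more dye released from RNA so lower well fluorescence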
NR3A LBD binder – binders of NR3A ligand-binding domain, primary screen, biophysical, differential scanning fluorimetry, uHTS; Glutamate receptor ionotropic, NMDA 3A (GRIN3A) ligand-binding domain; NR3A LBD differential scanning fluorimetry, Tm shift; 0% = protein alone, 100% = glycine-bound protein; Tm shift relative to glycine control, % at 25 µM; 340,000 tested, 2.5% active; AID 1259313, 2017;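 active = melting temperature shift of at least 10% of the positive control shift, at one fixed dose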
MPTP inh – mitochondrial permeability transition pore inhibitors, primary screen, biochemical, isolated mouse mitochondria, absorbance | Ca2+ swelling absorbance, 30 min | inhibition, % at 10 µM | 360,000 tested, 1.4% active | AID 602449, 2012;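 active = inhibition of 50% or more, scaled per plate between neutral and stimulator controls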;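 also: 0% = DMSO wells given calcium and 100% = 1 mM EGTA wells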
FAS-TE inh – FAS thioesterase domain inhibitors, primary screen, biochemical, fluorescence intensity, uHTS; Fatty acid synthase (Homo sapiens), P49327; recombinant FAS-TE, OMFH fluorogenic substrate, fluorescence endpoint; inhibition, % at 15 µM; 360,000 tested, 0.67% active; AID 602261, 2012;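 active = compounds whose normalised, plate-corrected inhibition of enzyme fluorescence in the single-dose primary screen is 50% or more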;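 also: 0% = DMSO with enzyme and 100% = substrate without enzyme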
Myeloid diff 2 – induction of myeloid progenitor differentiation, primary screen, cell-based, flow cytometry, MLPCN library; ER-HoxA9 myeloid progenitors, lysozyme-GFP differentiation; calls only at 10 µM; 360,000 tested, 1% active;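 active = normalized GFP-positive differentiation at or above the plate's own cutoff, the solvent-only control mean plus 3 SD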;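 also: cells exposed to compound for four days before flow analysis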
Myeloid diff – inducers of myeloid progenitor differentiation, confirmation, cell-based, GFP/Mac1 flow cytometry, cherry pick 01; calls only; shares compounds with Myeloid diff 2; ER-HoxA9 myeloid progenitors, GFP/Mac1 double-positive flow; 2,300 tested, 2% active;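 active = share of green or green-and-red cells above 9 and 9% in run 1 or 4 and 3% in run 2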
GFP autofluor – compound fluorescence in myeloid differentiation counter-screen | fluorescence response, % (test concentration not listed) | 2,300 tested, 7.4% active | shares compounds with Myeloid diff 2 | ER-HoxA9 myeloid progenitors, no estrogen, GFP autofluorescence flow cytometry; vehicle wells 0%, positive control 100% | AID 651707;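 active = over 5% cells positive for green fluorescent reporter, or over 2% positive for both it and APC stain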;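 also: range taken on the double positive population between DMSO and positive control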
An asterisk follows results filed as active; i = inactive; nt = no result given; + = active, no number. In the library only some 5.7% were active in any assay of this set; here they are far more common.

SMILES	rCAG binder	NR3A LBD binder	MPTP inh	FAS-TE inh	Myeloid diff 2	Myeloid diff	GFP autofluor
Cc1c(C(=O)O)sc2nc3n(c(=O)c12)CCC(C)CC3 (centres undefined)	1	0	1	1	+	i	0
CC(C)(C)OC(=O)N[C@H](C(=O)OC(C)(C)C)c1ccc2ccccc2c1	2	-1	6	19	+	i	1
O=C(NNC(=O)C1CCC1)c1ccccc1F	2	0	-2	-6	i	nt	nt
CCOc1ccccc1OCCCC(=O)Nc1ccc(Cl)c(S(=O)(=O)N2CCOCC2)c1	1	-2	-1	11	i	nt	nt
O=C(CCCc1ccccc1)NCc1ccc(F)cc1	-5	-1	2	-2	i	nt	nt
Cn1c(C(=O)NCCN2CCOCC2)cc2c(=O)n(C)c3ccccc3c21	4	-1	-1	-1	i	i	4
CCOc1ccc(-n2c(SCC(=O)c3ccc4ccccc4c3)nnc2-c2ccco2)cc1	21	nt	nt	nt	nt	nt	nt
NC(=O)N/N=C/c1ccc(-c2cccc(C(F)(F)F)c2)o1	2	-1	0	-2	i	nt	nt
CC(NC(=O)COC(=O)c1ccc(CO)cc1)C1CC2CCC1C2 (centres undefined)	4	1	0	2	i	nt	nt
NC(=S)Nc1ccc(Cl)c(Cl)c1	-3	9	13	-4	i	nt	nt
CCCCCC(=O)N1CC2(CC(c3cccc(NC(=O)CC(c4ccccc4)c4ccccc4)c3)=NO2)C[C@@H]1C(N)=O (some centres undefined)	9	-3	-1	15	i	nt	nt
CCOC(=O)c1c(NC(=O)Nc2ccc(Cl)cc2)sc(C)c1C	3	1	2	0	i	nt	nt
COC(=O)c1cn(NC(=O)c2ccc([N+](=O)[O-])cc2Cl)c(=O)c2ccccc12	-1	-1	0	7	+	i	1
O=C(NCc1ccccc1)C(c1ccccc1)n1c(C2CC2)nc2ccccc21 (centres undefined)	1	nt	0	nt	i	nt	nt
Cc1ccc2c(c1)nnn2C1CCN(C(=O)c2ccccc2F)CC1	-1	1	0	-3	i	nt	nt
Cc1cccc(NC(=O)c2ccc(NS(=O)(=O)c3cccc4cccnc34)cc2)c1	10	30*	0	23	i	i	0
CCOC(=O)c1cnc2ccc(C(=O)OC)cc2c1Nc1ccc2c(c1)OCCO2	0	-4	-1	27	nt	i	0
COC(=O)[C@]12CCCCC=C1N(CCc1ccc(OC)c(OC)c1)C(=O)[C@H](CC(=O)N1CCC(c3ccccc3)CC1)C2	6	nt	4	nt	i	nt	nt
O=C(/C=C\c1ccc2c(c1)OCO2)Nc1c2c(nn1-c1ccc(Cl)cc1)CSC2	12	1	0	25	i	i	0
COC(=O)[C@]12CCCCC=C1N(Cc1ccc3c(c1)OCO3)C(=O)[C@H](CC(=O)NCc1cccc3ccccc13)C2	8	nt	-2	nt	i	nt	nt
COc1cc2c(cc1OC)CN(CC(=O)NC(=O)NCc1ccccc1)CC2	-3	1	13	6	+	i	0
O=C1C(=Cc2ccco2)CCCC1=Cc1ccco1	22	2	0	0	i	i	19*
C/C(=N/NC(=O)c1cccc(C)c1)c1c(O)cc(C)oc1=O	-1	1	0	0	i	i	0
Cc1ccccc1C(=O)Nc1nnc(S(=O)(=O)N2CCCCCC2)s1	14	-2	3	-1	i	i	0
CCS(=O)(=O)c1ccc2c(c1)N(S(C)(=O)=O)CC(C(=O)NC1CC1)O2 (centres undefined)	4	2	1	-5	+	i	2
O=C(NCCc1ccc(Cl)cc1)c1ccc(Br)s1	-2	-1	-2	6	i	nt	nt
CCN(CC)C(=O)CSc1nnc(-c2ccccn2)n1C	0	nt	nt	nt	nt	nt	nt

Compound activity from PubChem BioAssay.
